Test results from PubChem BioAssay (Tox21).
Results filed as inconclusive are left out. Calls of active or inactive are those of the source. The call rests on the fitted dose curve; in most records, active means well fitted activation curve with a large enough effect in the signal ratio in the repeat runs (not every such curve was filed as active); inconclusive means weak or mixed curves; inactive means flat fitted curve, though single readings scatter; the % refers to the signal ratio. Starred links: 1 amine or outer side, 2 acyl side, 3 side chain; linkers in the order of their positions; H or OH if unused. Positions of bridges follow the written chain, without caps; N, C: chain ends. Non-standard residues stand in square brackets, D forms with d. Residues, ends and D or L forms follow the SMILES beside them. Chains are numbered I, II in the order given. Actinocin(9to1) = Cc1c2oc3c(C)ccc(C(=O)[*:1])c3nc-2c(C(=O)[*:2])c(N)c1=O; NMeV = CN[C@H](C(=O)O)C(C)C; Sar = CNCC(=O)O

experiment: qHTS assay to identify small molecule agonists of the TGF-beta/Smad signaling pathway (AID 1346859); conditions: SBE-bla HEK293T, TGF-beta/Smad beta-lactamase reporter, 5 h; series mostly up to 76.8 µM; activation: at the top concentration
Description: U.S. Tox21 Program National Center for Advancing Translational Sciences [NCATS] NIH Chemical Genomics Center [NCGC] U.S. Environmental Protection Agency [EPA] National Institutes of Environmental Health Sciences [NIEHS] National Toxicology Program [NTP] U.S. Food and Drug Administration [FDA] Tox21 Assay Overview: Transforming growth factor beta (TGF-beta) superfamily consists of a large number of structurally related dimeric proteins that act as hormones or local mediators in regulating a wide range of biological functions. This superfamily includes TGF-betas themselves, the bone morphogenetic proteins (BMPs) and the activins. These ligands induce oligomerization of serine/threonine receptor kinases and phosphorylate the cytoplasmic signaling molecules of Smad protein family. CellSensor SBE-bla HEK 293T cell line (Life Technologies, Carlsbad, CA), responsive to TGF-beta was used to screen Tox21 10K compound library for identification of agonists/antagonists of the Smad signaling pathway. This cell line contains a beta-lactamase reporter gene under control of the Smad binding element (SBE) stably integrated into HEK 293T cells.
Tox21 Assay Protocol Summary: SBE-bla HEK 293T cells were dispensed at 4,000/well in 6 uL of assay medium into black wall/clear-bottom 1536-well plates using a Multidrop Combi (ThermoFisher Scientific, Waltham, MA) dispenser. After the assay plates were incubated at 37 C and 5% CO2 for an overnight, 23 nL of compounds dissolved in DMSO, positive controls or DMSO only was transferred to the assay plate by a Pintool station (Kalypsys, San Diego, CA). The assay plates were incubated at 37 C and 5% CO2 for 5 hr. One uL of LiveBLAzer B/G FRET substrate (Life Technologies) was added using a Flying Reagent Dispenser (Aurora Discovery, San Diego, CA) and the plates were incubated at room temperature for 2 hr. Fluorescence intensity (405 nm excitation, 460 nm and 530 nm emissions) was measured using an Envision plate reader (PerkinElmer, Shelton, CT).
On the % scale 0 is the no-effect control and ±100 the full control effect.

Compound | activation | outcome
COc1nc(C)nc(Cl)c1NC1=NCCN1 | 4.05% [at 35.3 µM] (inactive) | 
CCCCCCCCCCCCCCCCCl | 0.675% [at 15.8 µM] (inactive) | 
CC(=O)OCCOCCOCCOC(C)=O |  | inactive
O=C(O)c1cn(-c2ccc(F)cc2)c2cc(N3CCNCC3)c(F)cc2c1=O |  | inactive
CC(=O)N[C@@H](CS)C(=O)O |  | inactive
Cc1cc(Cc2cc(C)cc(C(C)(C)C)c2O)c(O)c(C(C)(C)C)c1 | 4.19% (inactive) | 
NNCCc1ccccc1 |  | inactive
Cc1scc2c1N(C(=O)CN1CCN(C)CC1)c1ccccc1NC2=O | -0.14% [at 35.3 µM] (inactive) | 
CCC(CO)(CO)COCC(CC)(CO)CO | 1.05% (inactive) | 
CC(C)(C)c1ccc(O)c(C(C)(C)C)c1 |  | inactive
Cc1c2oc3c(C)ccc(C(=O)N[C@@H]4C(=O)N[C@H](C(C)C)C(=O)N5CCC[C@H]5C(=O)N(C)CC(=O)N(C)[C@@H](C(C)C)C(=O)O[C@@H]4C)c3nc-2c(C(=O)N[C@@H]2C(=O)N[C@H](C(C)C)C(=O)N3CCC[C@H]3C(=O)N(C)CC(=O)N(C)[C@@H](C(C)C)C(=O)O[C@@H]2C)c(N)c1=O (I: T[dV]P[Sar][NMeV] / II: T[dV]P[Sar][NMeV]; ester I:1-I:C, II:1-II:C; linker I:N-II:N via Actinocin(9to1)) |  | inactive
O=C(Cl)c1cccc(C(=O)Cl)c1 |  | inactive
Cc1cccc([N+](=O)[O-])c1C(=O)O | -1.6% (inactive) | 
COc1cc(C(=S)N2CCOCC2)ccc1O | 0.564% [at 35.3 µM] (inactive) | 
Cc1cc(C2(c3cc(C)c(O)cc3C)OS(=O)(=O)c3ccccc32)c(C)cc1O |  | inactive
[Cl][In]([Cl])[Cl] |  | inactive
COc1ccc(CCN2CCC(Nc3nc4ccccc4n3Cc3ccc(F)cc3)CC2)cc1 | -4.62% [at 35.3 µM] (inactive) | 
CC(C)(C)NC(=O)[C@@H]1CN(Cc2cccnc2)CCN1C[C@@H](O)C[C@@H](Cc1ccccc1)C(=O)N[C@H]1c2ccccc2C[C@H]1O |  | inactive
CC(=O)CC(=O)Nc1ccc2[nH]c(=O)[nH]c2c1 | -0.476% (inactive) | 
N[C@@H]1CONC1=O | -0.407% [at 35.3 µM] (inactive) | 

Compound | activation | outcome
CCCCC/C=C/CC1CC(=O)OC1=O (stereo not given) | -0.267% (inactive) | 
O=C(O)Cn1cnnn1 | 2.31% [at 35.3 µM] (inactive) | 
c1ccc2n[nH]nc2c1 |  | inactive
O=C(Nc1ccccc1SSc1ccccc1NC(=O)c1ccccc1)c1ccccc1 | 14.5% (inactive) | 
CCC(C)(Oc1ccc(C2(c3ccc(OC(C)(CC)C(=O)O)cc3)CCCCC2)cc1)C(=O)O (stereo not given) | 1.36% [at 35.3 µM] (inactive) | 
O=C(O[C@@H]1Cc2c(O)cc(O)cc2O[C@@H]1c1cc(O)c(O)c(O)c1)c1cc(O)c(O)c(O)c1 |  | inactive
CCCCC(CC)COC(=O)CC(C(=O)OCC(CC)CCCC)S(=O)(=O)O (stereo not given) | 15.4% (inactive) | 
CC(C)CCOCc1ccccc1 | -1.03% (inactive) | 
CCn1cc(C(=O)O)c(=O)c2cc(F)c(N3CCNC(C)C3)c(F)c21 (stereo not given) | -0.14% [at 35.3 µM] (inactive) | 
O=S(=O)(O)c1ccc2nc(-c3ccccc3)[nH]c2c1 |  | inactive
Nc1ccc(O)cc1 | 3.98% [at 35.3 µM] (inactive) | 
Cc1cccc(O)c1C |  | inactive
CC(C)(C)NCC(O)COc1ccccc1OCC1CCCO1 (stereo not given) | 0.226% [at 35.3 µM] (inactive) | 
O |  | inactive
Cc1cccc2n[nH]nc12 |  | inactive
Cc1ccnc2c1NC(=O)c1cccnc1N2C1CC1 |  | inactive
CC(C(O)c1ccc(O)cc1)N1CCC(Cc2ccccc2)CC1 (stereo not given) | 2.49% [at 35.3 µM] (inactive) | 
CCc1cc(C(C)(C)C)c(O)c(C(C)(C)C)c1 |  | inactive
CC(C)(C)NCC(O)c1cc(O)cc(O)c1 (stereo not given) | 0.265% [at 35.3 µM] (inactive) | 
CCC(=O)/C=C/C1C(C)=CCCC1(C)C (stereo not given) |  | inactive
